# Shown are actives, neighbours in structure and some others; about 5.4% of the full set was active somewhere.
# PHOSPHO1 block: PHOSPHO1 (human) inhibition; hit rate 1.1% among 290,000; Q8TCT1; recombinant PHOSPHO1, absorbance phosphatase assay; inhibition, % at 13.3 µM; in the data active = inhibition above about 60%
# ALR inh: inhibitors of human sulfhydryl oxidase ALR. P55789. purified ALR, DTT oxidation, H2O2 HRP-luminol luminescence. inhibition, % (test concentration not listed). hit rate 3.8% among 290,000. AID 485317;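 active = mean replicate inhibition above about 79%, with every replicate also reaching it, limit read from the data; inconclusive = only one of the two criteria met; inactive = mean below limit and not every replicate reaching it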
# Target sequence (P55789 whole entry, looked up): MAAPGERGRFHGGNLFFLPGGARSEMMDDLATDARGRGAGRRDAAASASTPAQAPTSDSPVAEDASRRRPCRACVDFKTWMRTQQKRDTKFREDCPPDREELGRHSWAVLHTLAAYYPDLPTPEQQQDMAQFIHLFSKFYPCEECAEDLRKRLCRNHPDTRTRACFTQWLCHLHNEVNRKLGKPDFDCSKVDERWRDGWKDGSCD
# APOBEC3A inh: human APOBEC3A DNA deaminase inhibition | recombinant A3A, FAM/TAMRA ssDNA deamination fluorescence | inhibition, % at 20 µM | hit rate 0.41% among 330,000;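 active = at least 40% inhibition at 20 µM here, with at most 30% in a related deaminase screen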;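 note: plate controls were A3A with DMSO for no effect and wells lacking A3A enzyme for full effect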
# Target sequence (P31941 whole entry, looked up): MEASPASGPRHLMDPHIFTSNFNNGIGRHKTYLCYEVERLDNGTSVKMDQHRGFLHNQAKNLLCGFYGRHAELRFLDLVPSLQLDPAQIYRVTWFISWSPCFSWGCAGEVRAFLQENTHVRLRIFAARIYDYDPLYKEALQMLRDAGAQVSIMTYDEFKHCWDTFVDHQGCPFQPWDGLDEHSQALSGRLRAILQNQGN
# aDG glyco up: alpha-DG glycosylation activation. Pro5-aDG cells, alpha-DG glycosylation AlphaScreen (IIH6); 0% Pro5, 100% B10-LARGE cell signal. activation, % at 10 µM. AID 624168. hit rate 0.22% among 360,000;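 active = activation of at least 8% versus controls, or a plate z-score of at least 8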;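 note: Pro5 are CHO cells carrying HIG-tagged alpha-DG that lacks glycosylation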
# rCAG RNA binder: binds r(CAG) RNA repeats; AID 651821; inhibition, % at 3 µM; r(CAG) RNA repeat, TO-PRO-1 dye displacement fluorescence; hit rate 1.3% among 370,000;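 active = inhibition above the plate cutoff, the mean of all test compounds on that plate plus 3 SD, cut at about 35% in these data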;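 note: 0% = DMSO alone and 100% = 100 µM mitoxantrone as full dye displacement; higher means more dye released from RNA so lower well fluorescence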
# A3G deaminase: inhibitors of human APOBEC3G DNA deaminase | Q9HC16 | recombinant A3G, ssDNA deamination FAM/TAMRA fluorescence | inhibition, % at 20 µM | hit rate 0.28% among 330,000 | AID 493012;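 active = inhibition of at least 40% at 20 µM, with no more than 30% in the related APOBEC3A deaminase screen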;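 note: plate controls were DMSO wells with A3G for no effect and wells lacking A3G enzyme for full effect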
# * marks the source's active call; other numbers are inactive results; ? = inconclusive; nt = no result given.
SMILES,PHOSPHO1 block,ALR inh,APOBEC3A inh,aDG glyco up,rCAG RNA binder,A3G deaminase
COc1cccc(NC(=O)Nc2c(-c3ccc(F)cc3)nc3ncccn23)c1,nt,nt,nt,nt,5,nt
COCCCNC(=O)CS(=O)Cc1nc(-c2ccccc2C)oc1C (configuration not stated),12,99*,1,0,2,6
C[C@H]1C2CC(OC(=O)Nc3ccc(C(F)(F)F)cc3)C(C2)[C@H]2CCCCN21 (some centres not stated),nt,nt,nt,nt,1,nt
Cc1nc(NC(=O)/C=C/c2ccccc2)sc1C(=O)Nc1ccc(Cl)cc1,65*,-1,-3,0,6,-5
COc1cc(C(=O)NCC(c2ccco2)N2CCc3ccccc32)cc(OC)c1OC (configuration not stated),nt,93*,-4,0,-1,-6
O=[N+]([O-])c1cc([N+](=O)[O-])c(Oc2c(F)cccc2F)cc1NN1CCCCC1,-7,nt,-2,0,1,-4
O=C(NCCc1ccc2c(c1)OCO2)c1cc(-c2ccccc2)c(N2CCOCC2)s1,nt,nt,nt,nt,10,nt
Cc1ccn2c(NC3CCCCC3)c(C(C)C)nc2c1,22,99*,-2,0,-1,-2
Cc1nn(-c2ccccc2)c(C)c1C=NNC(=O)CSc1nc2ccccc2n1C,nt,nt,nt,nt,1,nt
CCOC(=O)C1CSCCS(=O)(=O)N1Cc1ccc(C)cc1 (configuration not stated),nt,nt,nt,nt,5,nt
O=C(CSc1nnc(Cn2nnc3ccccc32)o1)Nc1cccc(Cl)c1,-14,20,-1,0,5,-5
CCC(=O)N1CCN=C1SCc1c(F)cccc1Cl,38,99*,-8,0,-3,-5
CCOc1ccc(CCNC(=O)c2ccc(CS(=O)Cc3ccccc3Cl)o2)cc1 (configuration not stated),31,98*,-2,0,-7,-4
Cc1ccccc1COc1ccc(-c2nn[nH]n2)cc1,36,42,6,0,11,7
CCOc1ccc(S(=O)(=O)NCC(=O)NC2CCCCC2)cc1,nt,91*,-4,0,-3,-6
COc1ccccc1NC(=O)C(C)OC(=O)/C=C/c1ccc2ccccc2n1 (configuration not stated),nt,94*,-3,1,0,4
CC1CCN(S(=O)(=O)c2ccc(C(=O)Nc3nnc(-c4ccccn4)o3)cc2)CC1,71*,14,-1,0,34,-2
Cc1ccc2nc(N(CCN(C)C)C(=O)c3cc(Cl)sc3Cl)sc2c1,11,96*,0,0,-4,-1
C/C(=N/NC(=O)c1cccnc1)c1cccc(O)c1,nt,nt,nt,nt,-1,nt
C[C@H](CO)N1C[C@H](C)[C@@H](CN(C)C(=O)CCC(F)(F)F)OCc2cn(nn2)CCCC1=O,nt,nt,nt,nt,2,nt
Oc1ccc(N=Nc2ccccc2-c2nn[nH]n2)c(O)c1,31,nt,12,0,79*,-5
N#CC1=C(N)NC(SCC(=O)Nc2ccccc2)=C(C#N)C12CCCC2,52,95*,0,0,7,-6
CCCC(=O)Nc1sc2c(c1C(=O)Nc1ccccn1)CCCC2,-33,97*,-2,0,-1,-4
C=CCNC(=O)c1onc(CSc2ccccc2F)c1C(=O)O,50,9,-3,0,8,-14
Cc1ccc(CNC(=O)C2CCCN(S(=O)(=O)c3c(C)noc3C)C2)cc1 (configuration not stated),-12,-1,-2,0,0,-7
SMILES,PHOSPHO1 block,ALR inh,APOBEC3A inh,aDG glyco up,rCAG RNA binder,A3G deaminase
CCCCN1CCC(=O)C(C(=O)OCC)=C1C(=O)OCC,nt,nt,nt,0,-2,nt
COC(=O)C1CN(Cc2cn(CCOC(C)=O)nn2)CCS(=O)(=O)N1Cc1ccc(OC)cc1 (configuration not stated),nt,nt,nt,nt,-1,nt
O=C(CN1C2=NCCCN2c2ccccc21)c1cccc(Br)c1,-14,-2,0,0,9,-1
Cc1ccc2nc(SCC(=O)N/N=C/c3ccc(C(=O)O)cc3)cc(C)c2c1,56,98*,-5,0,3,-8
O=C(NC(=S)Nc1cccc2cc(O)ccc12)c1ccccc1Br,32,45,0,0,15,5
COc1ccc2[nH]c3c(c2c1)CCN1C(=O)C(CC(=O)NCCCn2ccnc2)C[C@H](C(=O)N2CCOCC2)[C@@]31CCC1CCCC1 (some centres not stated),nt,nt,2,1,3,1
COc1cc(/C=C(\C#N)C(=O)c2c(C)[nH]c3ccccc23)cc(OC)c1OC,-4,96*,-1,0,2,2
Cc1ccc(S(=O)(=O)Nc2ccc(O)c(Sc3ncn[nH]3)c2)cc1,23,99*,-4,0,4,-8
CCCC#Cc1ccc(CC[C@H]2O[C@H]3CC[C@@H](CO)O[C@H]3C[C@H]2NC(=O)CN2CCOCC2)cc1,nt,nt,nt,nt,0,nt
COC(=O)C1=C(C)N(Cc2ccc(F)cc2)C(=S)NC1c1cccc(Br)c1 (configuration not stated),nt,nt,nt,nt,2,nt
O=C(CSc1ccc2c(c1)OCCO2)Nc1cccnc1,2,99*,2,0,0,-6
O=C(CC1S/C(=N/N=C/c2ccco2)NC1=O)Nc1ccccc1 (configuration not stated),-3,-5,-3,0,8,-3
CC1CN(c2ccccc2)NC1=O (configuration not stated),-7,99*,2,0,-2,-3
C/C(=N\Nc1ccccn1)c1ccc(OC(F)F)cc1,-13,89*,-1,0,-1,-4
CCC(O)(c1ccc(NC(=O)OC(C)(C)C)cc1)c1cc(OC)cc(OC)c1 (configuration not stated),nt,nt,nt,nt,1,nt
COc1ccc(-n2cc(-c3ccc(Cl)cc3)[nH]c2=S)cc1,60*,-1,-5,0,4,-5
O=C(CSc1nc(=O)n(CCCN2CCOCC2)c2c1CCC2)Nc1ccc([N+](=O)[O-])cc1,nt,98*,0,0,-6,3
O=C(CSc1nccc(=O)[nH]1)Nc1ccc(Br)c(Cl)c1,-20,98*,2,0,8,-3
O=S(=O)(NCCCN1CCN(c2ccccc2F)CC1)c1cccc2cccnc12,9,95*,1,0,nt,-6
O=C(CSc1nc2ccccc2[nH]1)Nc1ccc(N2CCOCC2)cc1,33,99*,2,0,-3,-7
CC(=O)Nc1ccc(-c2cn3ccsc3n2)cc1,23,67,3,0,2,3
OC(CN1CCOCC1)CN(c1ccccc1)c1ccccc1 (configuration not stated),-12,99*,-6,0,-7,-3
COC(=O)c1cc(C(C)c2ccccc2O)n2ccccc12 (configuration not stated),nt,nt,nt,nt,2,nt
CC(C)=CCc1c(O)cc(O)c2c(=O)c3c(CC=C(C)C)c(O)ccc3oc12,nt,-3,-4,nt,nt,-8
CCOc1ccccc1NC(=O)c1cccc(NC(=O)C(C)C)c1,61*,-5,0,1,-5,-4
CCOC(=O)C1(C)CCCN(C(=O)c2ccc(C#N)cc2)C1 (configuration not stated),nt,nt,nt,0,0,nt
Cc1[nH]c2ccccc2c1CC(=O)Nc1ccc(Nc2cccnc2)c(-c2cc(C(F)(F)F)cc(C(F)(F)F)c2)c1,nt,nt,nt,nt,6,nt

# Compound activity from PubChem.
